Among the data in PubChem BioAssay (NCI) are growth values, retold here.

Among the test systems are SK-MEL-2 melanoma; EKVX NSCLC; SN12C renal; UO-31 renal; TK-10 renal; ACHN renal; CAKI-1 renal; A498 renal; CCRF-CEM leukemia; MOLT-4 leukemia.
Holding throughout (test): NCI-60 one-dose screen, 48 h (100 = growth as untreated, 0 = no growth, -100 = all killed)
Settings in all cases: 10 µM unless noted

About 83,000 compounds went through this panel and 20% of them were active in at least one assay; those are over-represented in the sample as a whole.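 For each line, cells grew in 96-well plates with the test compound present at a single concentration for 48 hours.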 Values without a mark were called inactive. Calls of active or inactive are those of the source. The calls were made as follows: active = growth percent below 10; inactive = the rest.

As for `Cc1ccc(NC(=O)N[C@@H](Cc2cc(F)cc(F)c2)C(=O)N[C@@H]2C(=O)N3CCC[C@H]3C(=O)N3CCCC[C@H]3C(=O)N[C@@H](C)C(=O)N3C[C@H](C)C[C@H]3C(=O)O[C@H]2C)cc1`, the growth in the assay with SK-MEL-2 melanoma was 35.2%; in the assay with EKVX NSCLC, 28.2%; in the assay on SN12C renal, 18.1%; in the assay with UO-31 renal it was 25.2%; in the assay on TK-10 renal, 47.6%; with ACHN renal, 23.6%. For the same compound, the growth in the assay with CAKI-1 renal was 13.7%; in the assay on A498 renal, -1.49% (active); in the assay with CCRF-CEM leukemia, 54.8%; in the assay with MOLT-4 leukemia, 30.9%.
As for `CCOC(=O)CCC[P+](c1ccccc1)(c1ccccc1)c1ccccc1`, the growth with SK-MEL-2 melanoma was 85.4%; in the assay with EKVX NSCLC it was 75.5%; in the assay with SN12C renal, 82%; with UO-31 renal, 87.5%; in the assay with TK-10 renal, 95.9%; in the assay with ACHN renal it was 97.9%. Also, the growth was 101% in the assay with CAKI-1 renal, 86.3% in the assay on A498 renal, 72.6% with CCRF-CEM leukemia and 72% in the assay on MOLT-4 leukemia.
Take `CCN(CC)CCCC(C)Nc1c2ccc(C)cc2nc2ccc(OC)cc12` (stereo not given): the growth with SK-MEL-2 melanoma is 39.2%; in the assay on EKVX NSCLC, 42.3%; in the assay on SN12C renal, 43.3%; with UO-31 renal it was -16.5% (active); with TK-10 renal, 15.4%; in the assay with ACHN renal it was 25.5%. Further, the growth was 38% with CAKI-1 renal, 70.2% in the assay on A498 renal, 30.9% in the assay with CCRF-CEM leukemia and 9.16% (active) in the assay on MOLT-4 leukemia.
On to `C=C(C)C1CCC2(C(=O)O)CCC3(C)C(CCC4C5(C)CCC(OC(=O)NCc6ccccc6)C(C)(C)C5CCC43C)C12` (stereo not given), for which the growth in the assay with SK-MEL-2 melanoma was 54.6%; in the assay on EKVX NSCLC, 29.1%; in the assay on SN12C renal, 42.3%; with UO-31 renal, 40.3%; in the assay with TK-10 renal it was 59.2%; in the assay with ACHN renal, 30.3%. The growth with CAKI-1 renal is 16.1%; in the assay on A498 renal, 56.3%; in the assay on CCRF-CEM leukemia, 36.6%; in the assay with MOLT-4 leukemia, 29.4%.
With `Fc1cc2[nH]ncc2c2c3c(c(-c4cn[nH]c4C(F)(F)F)nc12)C1CCC3C1` (stereo not given), the growth is -32.6% (active) in the assay with SK-MEL-2 melanoma; 28.2% in the assay with EKVX NSCLC; 6.09% (active) in the assay with SN12C renal; -44.2% (active) with UO-31 renal; -11.2% (active) with TK-10 renal; -0.693% (active) with ACHN renal. In addition, the growth in the assay with CAKI-1 renal is -5.2% (active); in the assay with A498 renal, -80.2% (active); in the assay on CCRF-CEM leukemia, 11.5%; in the assay on MOLT-4 leukemia it was 6.06% (active).
In the case of `O=C(Nc1ccc(CN2CCOCC2)c(C(F)(F)F)c1)c1nc2ccc3[nH]ncc3c2c2c1CCCC2`, the growth is 103% with SK-MEL-2 melanoma; 87.3% in the assay with EKVX NSCLC; 94.4% with SN12C renal; 73% in the assay with UO-31 renal; 104% in the assay on TK-10 renal; 91.5% in the assay with ACHN renal. In addition, the growth with CAKI-1 renal was 80.9%; in the assay with A498 renal it was 113%; with CCRF-CEM leukemia it was 84.8%; with MOLT-4 leukemia, 76.3%.
Take `c1ccc(-c2n[nH]c(-c3ccccn3)n2)nc1`: the growth in the assay with SK-MEL-2 melanoma is 108%; in the assay on EKVX NSCLC, 98.5%; in the assay with SN12C renal, 111%; in the assay on UO-31 renal, 93.8%; with TK-10 renal, 116%; with ACHN renal, 107%. Also, the growth with CAKI-1 renal is 81.1%; with A498 renal, 224%; in the assay with CCRF-CEM leukemia it was 103%; with MOLT-4 leukemia it was 128%.
Turning to `CCOC(=O)c1nn(C2CCCCO2)c2ccc(NS(=O)(=O)c3ccc(C)cc3)cc12` (stereo not given), the growth in the assay with SK-MEL-2 melanoma was 106%; in the assay on EKVX NSCLC, 102%; in the assay on SN12C renal it was 93.6%; in the assay with UO-31 renal, 82.7%; with TK-10 renal, 111%; with ACHN renal it was 94.3%. Besides, the growth was 77.8% with CAKI-1 renal, 62.9% in the assay on A498 renal, 98.9% in the assay on CCRF-CEM leukemia and 86.2% in the assay with MOLT-4 leukemia.
Consider `C=C(C)[C@@H]1CC[C@]2(C(=O)O)CC[C@]3(C)[C@H](CC[C@@H]4[C@@]5(C)C/C(=C/c6ccco6)C(=O)C(C)(C)[C@@H]5CC[C@]43C)[C@@H]12`, for which the growth with SK-MEL-2 melanoma is -76% [100 µM] (active); in the assay with EKVX NSCLC it was -63% [100 µM] (active); in the assay on SN12C renal it was -70.6% [100 µM] (active); in the assay on UO-31 renal it was -95.4% [100 µM] (active); in the assay on TK-10 renal, -58.5% [100 µM] (active); in the assay on ACHN renal it was -89.8% [100 µM] (active). The growth in the assay with CAKI-1 renal is -69.6% [100 µM] (active); in the assay on A498 renal, -58.5% [100 µM] (active); in the assay on CCRF-CEM leukemia, 3.44% [100 µM] (active); in the assay with MOLT-4 leukemia, -8.01% [100 µM] (active).
Take `Cc1ccc(S(=O)(=O)NCCCNc2nccc(-c3c(-c4cccc(F)c4)nc4occn34)n2)cc1`: the growth with SK-MEL-2 melanoma is 87.8%; in the assay on EKVX NSCLC it was 78.7%; in the assay on SN12C renal, 70.1%; with UO-31 renal, 43.6%; with TK-10 renal, 79.8%; in the assay with ACHN renal it was 80.9%. Moreover, the growth in the assay on CAKI-1 renal is 53.4%; with A498 renal it was 57.5%; in the assay with CCRF-CEM leukemia, 42.2%; with MOLT-4 leukemia it was 27%.
As for `CC1(C)CC[C@]23CC[C@]4(C)[C@H](CC[C@@H]5[C@@]6(C)C/C(=C/c7cccnc7)C(=O)C(C)(C)[C@@H]6CC[C@]54C)[C@H]2[C@H]1OC3=O`, the growth with SK-MEL-2 melanoma is 27.6% [100 µM]; in the assay with EKVX NSCLC, 74.7% [100 µM]; in the assay with SN12C renal, 41.5% [100 µM]; in the assay on UO-31 renal, 34.8% [100 µM]; in the assay on TK-10 renal, 55% [100 µM]; with ACHN renal, 36.9% [100 µM]. Also, the growth is 40.6% [100 µM] in the assay with CAKI-1 renal, 31.5% [100 µM] in the assay on A498 renal, 19.3% [100 µM] in the assay with CCRF-CEM leukemia and 19.4% [100 µM] in the assay with MOLT-4 leukemia.
